# Most compounds without a hit are left out; they make up all but 3% or so of the library.
# PAFAH1B2 inh: blocks human PAF acetylhydrolase 1b catalytic subunit 2 | AID 492953 | P68402 | recombinant PAFAH1B2, FP-rhodamine activity probe, fluorescence polarization | actives 1.2% (n = 340,000) | inhibition, % at 3.39 µM;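 active = inhibition above the mean of all tested compounds plus 3 SD, cut at about 24% in these data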;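 also: 0% = enzyme with DMSO and 100% = wells lacking PAFAH1B2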
# pPAFAH FP inh: pPAFAH (human) enzyme inhibition. Q13093. recombinant pPAFAH, FP-rhodamine probe fluorescence polarization. inhibition, % at 3.39 µM. actives 1.5% (n = 330,000). AID 463082;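 active = inhibition above the mean inhibition across the screen plus 3 SD, cut at about 25% in these data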;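 also: inhibitors block binding of the rhodamine activity-based probe so polarization drops; 0% = enzyme with DMSO and 100% = wells lacking pPAFAH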
# DAGLB inhibitor: diacylglycerol lipase beta (human) inhibition | Q8NCG7 | HEK293T DAGLB membrane lysate, EnzChek fluorogenic substrate | inhibition, % at 5.17 µM | actives 0.059% (n = 340,000); in the data active = inhibition above about 34%;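 also: 0% = enzyme with vehicle and 100% = wells lacking enzyme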
# Target sequence (Q8NCG7 whole entry, looked up): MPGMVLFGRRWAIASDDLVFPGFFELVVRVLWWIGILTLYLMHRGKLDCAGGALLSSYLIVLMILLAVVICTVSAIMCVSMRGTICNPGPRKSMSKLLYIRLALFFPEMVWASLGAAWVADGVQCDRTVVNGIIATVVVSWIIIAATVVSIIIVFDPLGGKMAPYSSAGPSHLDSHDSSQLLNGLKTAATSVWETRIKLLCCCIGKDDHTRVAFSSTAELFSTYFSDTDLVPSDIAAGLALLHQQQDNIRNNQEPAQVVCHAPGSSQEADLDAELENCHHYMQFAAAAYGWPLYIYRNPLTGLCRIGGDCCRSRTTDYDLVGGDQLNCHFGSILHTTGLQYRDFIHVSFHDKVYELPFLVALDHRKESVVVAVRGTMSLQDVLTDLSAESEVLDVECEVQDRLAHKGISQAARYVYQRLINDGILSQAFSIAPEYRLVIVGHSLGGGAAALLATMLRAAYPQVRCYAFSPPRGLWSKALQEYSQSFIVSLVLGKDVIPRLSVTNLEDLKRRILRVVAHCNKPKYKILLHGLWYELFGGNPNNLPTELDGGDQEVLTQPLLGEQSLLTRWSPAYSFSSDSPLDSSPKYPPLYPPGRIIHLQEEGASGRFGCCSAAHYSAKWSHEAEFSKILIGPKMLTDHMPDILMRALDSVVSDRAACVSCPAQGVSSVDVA
# PAFAH1B3 FP inh: inhibitors of human PAFAH1B3. Q15102. recombinant PAFAH1B3, FP-rhodamine probe, fluorescence polarization. inhibition, % at 3.39 µM. actives 0.28% (n = 340,000). AID 492972;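 active = inhibition above the screen-wide average of all tested compounds plus 3 SD, cut at about 25% in these data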;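 also: 0% = enzyme with DMSO only and 100% = wells lacking PAFAH1B3 protein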
# PAFAH2 FP inh: PAFAH2 (human) inhibition | Q99487 | recombinant PAFAH2, FP-rhodamine activity probe, fluorescence polarization | inhibition, % at 3.39 µM | actives 0.99% (n = 340,000) | AID 492956;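 active = inhibition above the mean over all tested compounds plus 3 SD, cut at about 30% in these data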;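 also: inhibitors block probe labeling of enzyme so polarization drops; 0% = enzyme with DMSO and 100% = wells lacking PAFAH2 protein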
# ATG4B inhibitor: inhibitors of human ATG4B cysteine protease; Q9Y4P1; ATG4B cleavage of LC3-PLA2, NBD-HPC fluorescence, 1 h; inhibition, % at 8.33 µM; actives 0.51% (n = 340,000); in the data active = inhibition above about 40%
# An asterisk follows results filed as active; i = inactive; x = not tested or not shown; + = active, no number.
SMILES,PAFAH1B2 inh,pPAFAH FP inh,DAGLB inhibitor,PAFAH1B3 FP inh,PAFAH2 FP inh,ATG4B inhibitor
O=C(NNC(=O)C12CC3CC(CC(Cl)(C3)C1)C2)c1csc(N2CCOCC2)n1,33.0*,-0.1,-1.8,3.0,10.8,3.2
CCOC(=O)C1CCCCN1Cc1ccc(-c2ccccc2)cc1 (stereo not drawn),-0.3,x,-11.7,-6.7,5.3,6.7
CCc1ccc(S(=O)(=O)Nc2ccc(-c3ccc4nnc(C)n4n3)cc2)s1,7.6,14.7,3.0,0.4,0.3,-13.2
CN(C)C=NC(=O)c1[nH]c2ccc(Cl)cc2c1-c1ccccc1,-0.8,28.7*,0.0,-0.7,2.7,8.3
CCOC(=O)c1c(C)[nH]c(C)c1S(=O)(=O)NC(CC)CN1CCOCC1 (stereo not drawn),0.0,6.8,-0.2,3.6,-1.9,-0.2
S=c1[nH]nc(-c2ccccc2)n1/N=C/C=C/c1ccco1,0.6,31.1*,1.6,14.8,11.0,-2.5
C[C@H]1COC(=O)[C@@H](Cc2ccc(F)cc2)C/C=C\C[C@H](CC(=O)N(CCO)Cc2ccccc2)C(=O)N1,18.5,2.9,0.8,7.6,3.0,-1.6
CC(=O)Nc1ccc(C(=O)OCC(=O)NCc2ccc(Cl)cc2)cc1,x,5.5,x,x,x,x
C/C(=N/OC(=O)C1CC1c1ccccc1)c1ccccc1 (stereo not drawn),46.1*,13.1,-13.3,6.3,31.6*,10.1
COc1ccc(NC(=O)Nc2cccc3c2O[C@H](CN(C)C(=O)Nc2ccc(C(F)(F)F)cc2)[C@@H](C)CN([C@H](C)CO)C3=O)cc1,68.4*,-2.1,-0.6,2.7,-7.8,-8.9
O=C(CN(c1cccc(Br)c1)S(=O)(=O)c1ccccc1)N/N=C/c1cc([N+](=O)[O-])ccc1O,x,24.6*,x,x,x,-14.2
COc1ccc(OC)c(C2=Nn3c(nnc3-c3cc(C)[nH]n3)SC2)c1,3.6,-10.8,0.5,4.2,-0.6,-9.5
CCOc1ccccc1N1CCN(C(=S)NCc2ccco2)CC1,-4.0,4.4,-9.4,0.5,-2.1,3.9
O=C(Oc1ccccc1C(=S)N1CCOCC1)c1cccc([N+](=O)[O-])c1,-7.0,-0.4,-1.2,4.9,2.0,-5.2
O=C(NCC(c1ccco1)N1CCCC1)c1ccc(S(=O)(=O)Nc2ccc(F)cc2)cc1 (stereo not drawn),3.7,28.5*,0.5,8.4,1.8,-7.9
CC(=O)NCc1ccc(-c2nc3ccccc3s2)cc1,-0.2,6.1,1.3,3.3,3.5,-9.7
CN(CCC#N)C(=O)COC(=O)c1c2c(nc3ccccc13)/C(=C/c1ccco1)CC2,3.1,27.4*,-0.1,7.3,8.9,3.3
Cc1cccc(Oc2cc(NC(=O)Cn3cnc([N+](=O)[O-])n3)cc([N+](=O)[O-])c2)c1,1.3,29.0*,-2.3,-1.8,-13.4,-8.5
CC1CCc2c(sc(NC(=O)c3ccc(Cn4cc([N+](=O)[O-])cn4)o3)c2C#N)C1 (stereo not drawn),15.0,31.3*,0.8,0.5,12.5,-20.9
CCOc1ccc(-n2cc(-c3ccccc3)c3c(SC(C)C(=O)OC)ncnc32)cc1 (stereo not drawn),-1.4,30.3*,-8.0,-0.6,-2.7,17.5
CCCCOC(=O)Nc1nnc(CCc2ccccc2)s1,6.6,26.4*,-3.8,3.5,-1.5,-2.6
CCCCNc1c(-c2cccc(-c3cc(C(C)=O)cs3)c2)nc2cc(C)ccn12,6.6,32.6*,-4.9,9.6,4.7,9.8
Cc1ccc(S(=O)(=O)NCCCNS(=O)(=O)c2ccc(C)cc2)cc1,3.9,26.0*,2.1,-0.6,-5.8,-12.5
Cc1ccccc1C1C2=C(Nc3[nH]n(-c4ccccc4)c(=O)c31)c1ccccc1C2=O (stereo not drawn),x,5.6,x,x,x,x
O=S(=O)(Nc1nc2ccccc2nc1N1CCc2ccccc2C1)c1ccc(Br)cc1,-1.1,18.2,0.0,3.0,4.8,26.0
SMILES,PAFAH1B2 inh,pPAFAH FP inh,DAGLB inhibitor,PAFAH1B3 FP inh,PAFAH2 FP inh,ATG4B inhibitor
CCOC(=O)[C@H]1[C@H]2COc3cc(OC)ccc3[C@@H]2N2C(=O)N(c3cccc(Cl)c3)C(=O)[C@@]12C,1.0,-7.0,-11.4,4.0,3.1,-1.5
CC(=O)OCC(=O)Nc1ccc(SC(F)F)cc1,5.0,-6.2,-0.9,1.5,5.4,4.0
COc1cc(/C=C2/C(C)=C(C#N)c3nc(N)c(C#N)c(C)c32)ccc1OCC(=O)O,x,23.9,x,x,x,5.0
Cc1cc(NC(=S)N(Cc2ccc(Br)cc2)Cc2ccc(C(=O)O)cc2)ccc1Cl,31.7*,4.5,2.7,5.2,2.4,16.0
O=C(COC(=O)CC1CCCC1)Nc1ccc(OC(F)F)cc1,1.5,28.2*,-5.5,2.8,61.7*,-4.7
CCc1ccc(/C=C2\Oc3cc(OC(=O)N4CCOCC4)ccc3C2=O)cc1,3.4,26.3*,1.5,8.7,3.0,-8.9
O=C1CC[C@@H](OCc2ccccc2)CCN1CC[C@H](Sc1ccccc1)c1ccccc1,5.3,31.8*,-12.7,-1.8,32.6*,9.5
COc1ccc(NC(=O)N(C)C[C@H]2Oc3c(NC(=O)NC(C)C)cccc3C(=O)N([C@H](C)CO)C[C@@H]2C)cc1,2.1,-6.6,-1.8,2.3,11.8,-10.1
COC(=O)c1ccc(CSc2nnc(-c3c[nH]c4ccccc34)n2C)o1,3.4,7.5,0.5,2.5,-1.1,1.0
NC1=NC(=O)/C(=C/c2cn(CCC(=O)O)nc2-c2ccc(F)cc2)S1,48.4*,0.3,2.4,8.5,4.5,-0.4
O=[N+]([O-])c1ccc(Sc2cccc[n+]2[O-])c2nonc12,56.2*,x,1.2,82.7*,90.0*,-7.2
CCn1c(SCC(=O)N(C)C)nc2cc(S(=O)(=O)N3CCOCC3)ccc21,77.7*,0.7,-2.7,2.0,7.7,1.3
COc1ccc(-c2noc(=O)n2CC(=O)N2CCC(Cc3ccccc3)CC2)cc1,2.6,-1.3,-4.0,7.6,1.1,-1.8
CN(Cc1ccccc1)C(=O)c1cccc(NC(=O)Cc2ccc(NC(=O)C3CCCN(C(=O)c4ccccc4)C3)cc2)c1 (stereo not drawn),3.1,x,0.6,1.4,-1.3,-17.8
O=C(COC(=O)c1cccc(Br)c1)NC(=O)NC1CCCC1,2.0,x,0.0,8.1,0.5,-4.0
COc1cc(/C=C(\C#N)c2nc3ccc(C)cc3[nH]2)cc([N+](=O)[O-])c1O,33.3*,x,26.8,21.3,37.8*,2.7
Cc1ccc(OCc2nnc(NC(=O)c3ccco3)s2)cc1,25.2*,-3.1,1.6,4.6,1.6,-0.6
CCOc1ccc(NS(=O)(=O)c2ccc(NC(=S)NC(=O)C(C)C)cc2)cc1,-2.4,32.9*,-1.9,-1.0,-5.6,-16.1
COc1ccc2c(c1)CCN1C2CCN2C(=O)CCC21 (stereo not drawn),2.2,-0.3,-3.8,11.1,3.4,1.3
O=C(c1nnc(Cc2ccc(Cl)cc2)o1)N1CCc2ccccc2C1,2.5,29.8*,1.1,-1.6,3.9,5.6
Cc1cc(C)c(NC(=O)COC(=O)Cc2cccs2)c(C)c1,0.9,25.7*,-2.1,9.6,3.0,-5.8

# Screening results: PubChem, several laboratories
